Each compound was assayed on WNK2. Details: concentration: 1 μM, replicates: in singlicate; n = 1.
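Also: KINOMEscan kinase panel screen.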

Point of comparison: `COc1cc2c(cc1OC[C@@H](O)CO)ncc1c3ccc(C#N)cc3[nH]c21`, “%Inh” value 0%. Against it:
- CC(C)(C)n1cnc2c(N)ncnc21 [SKF-97359] — higher, 25%
- Cc1cccc(Cn2ccn3c(=O)cc(N4CCOCC4)nc23)c1 [GSK2297542] — higher, 6%
- c1ccc(-c2cc(-c3c[nH]nc3-c3ccccn3)ccn2)cc1 [GW576604] — higher, 18%
- O=C(Nc1cccc(-c2nn3ncccc3c2-c2ccnc(Nc3cccc(C(F)(F)F)c3)n2)c1)c1c(F)cccc1F [GSK299495] — the same, 0%
- N#Cc1ccc(-c2cc(-c3c[nH]nc3-c3ccccn3)ccn2)cc1 [GW693028] — higher, 15%
- Fc1ccc(-c2ncn(CCCN3CCOCC3)c2-c2ccccn2)cc1 [SB-211742] — the same, 0%
- COc1ccc(Nc2nccc(N3CCC(NC(=O)Nc4cccc(C(C)=O)c4)C3)n2)cc1 (centres unmarked) [GSK1379731] — higher, 6%
- Cn1cc(-c2ccc3c(c2)CCN3C(=O)Cc2ccccc2Cl)c2c(N)ncnc21 [GSK2608885] — higher, 17%
- CNc1ncnc2[nH]ncc12 [SKF-18355] — the same, 0%
- Cc1cccc(-c2nc(Nc3ccc4ncsc4c3)c3ccccc3n2)n1 [GW867588] — higher, 6%
- [2H]C([2H])(c1cccc(C(F)(F)F)c1C)n1ccn2c(=O)nc(N3CCOCC3)cc12 [GSK2336394] — the same, 0%
- Cc1c2ccc(N(C)c3ccnc(Nc4cccc(S(N)(=O)=O)c4)n3)cc2nn1Cc1ccccc1.Cl.Cl [GW787226] — the same, 0%
- O=C(c1ccc(-c2cc(-c3c[nH]nc3-c3ccccn3)ccn2)cc1)N1CCOCC1 [GW812171] — higher, 9%

Reference: paper PMC5540273 (PLoS ONE, 2017)
